# Screening data: PubChem, several laboratories
# esBAF inh: blocks esBAF chromatin remodeling in mouse ES cells; Bmi1-luciferase knock-in reporter, 24 h; 100% = twice the neutral-well signal; reporter increase, % at 12.5 µM; actives 2% (n = 350,000); in the data active means activation above about 40%; inconclusive means no clear call, values can overlap the other calls;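 further: 0% = median of the plate's neutral control wells and 100% = double that signal; a rise in the Bmi1 reporter signal indicates esBAF inhibition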
# MITF TRPM1 HTS: MITF TRPM1 promoter activation in melanoma cells | activation, % at 12.5 µM | AID 588334 | actives 0.75% (n = 300,000) | SK-MEL-5 TRPM1-promoter luciferase, 24 h; % of positive control, neutral wells = 0;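 active means mean activation of at least 80% with every replicate also reaching 80%; inconclusive means mean reaches 80% but some replicate falls short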;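 further: 0% = neutral control wells and 100% = parthenolide positive control wells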
# Wnt act: Wnt/beta-catenin pathway activation. Wnt/beta-catenin reporter cell assay, activator, plate reader. actives 1.2% (n = 300,000). activation, % at 9.35 µM; in the data active means activation above about 30%, passing the limit was not always enough; inconclusive means no clear call, values can overlap the other calls;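 further: 0% = neutral control wells and 100% = positive control wells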
# FXN GAA850 act: frataxin GAA850 promoter activation | HEK293 lucGAA850 FXN promoter luciferase reporter, 24 h; percent of 10 µM SAHA response | activation, % at 6 µM | actives 0.56% (n = 360,000);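 active means activation above the average of all compounds screened plus 3 SD, cutoff fixed separately per campaign, cut at about 7.5% in these data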;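 further: 0% = DMSO wells and 100% = 10 µM SAHA wells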
# * hit, by the source's call; ? = inconclusive; . = not tested or not shown. Most compounds without a hit are left out; they make up all but 2.8% or so of the library.
SMILES,esBAF inh,MITF TRPM1 HTS,Wnt act,FXN GAA850 act
C=C1CCN([C@@H](C)C(=O)NCc2ccc(OC)cc2)S(=O)(=O)c2ccccc21,-5,7,-1,-1
Cc1ccccc1S(=O)(=O)NCC[C@@H]1CC[C@@H](NS(=O)(=O)c2ccccc2C)[C@H](CO)O1,-2,.,.,.
Cc1cc(NC(=O)COc2ccc3ccccc3c2Br)no1,?,68,40*,4
CCCc1nc2ccc(NC(C)=O)cc2c(=O)n1Cc1ccc(Cl)cc1,.,82*,16,3
CSc1nc(-c2ccc(Cl)cc2)nn1S(=O)(=O)c1ccc(Cl)cc1,47*,.,-2,3
CCCC(=O)Nc1ccc2c(c1)OC[C@H](C)N(C(=O)c1ccncc1)C[C@@H](C)[C@@H](OC)CN(C)C2=O,-3,.,.,.
O=C(Nc1ccc(-c2cn3ccsc3n2)cc1)C1CCCC1,21,36,.,-1
CC(=O)c1cccc(NC(=S)NC(=O)c2ccccc2C)c1,.,14,5,-1
O=C(Nc1cccnc1)c1cc(-c2ccc(Cl)cc2Cl)on1,-1,12,43*,1
CC(=O)c1c(C)[nH]c(C(=O)COC(=O)Cc2ccccc2F)c1C,56*,.,26,0
C[C@@H]1CN([C@@H](C)CO)C(=O)c2cc(C#CCN(C)C)cnc2O[C@H]1CN(C)C(=O)NC1CCCCC1,-6,.,.,.
Cc1noc(C)c1NC(=O)Nc1ccc2c(c1)C(=O)N([C@H](C)CO)C[C@@H](C)[C@H](CN(C)C(=O)NC1CCCCC1)O2,-2,.,.,.
O=C(N=Nc1c(O)[nH]c2ccccc12)c1ccc(CN2CCOCC2)cc1,13,4,-3,2
CCCSc1nc2c(cnn2-c2ccccc2)c(=O)n1N,0,.,41*,2
COc1ccc2nc(N3CCC(C)CC3)c(C#N)cc2c1,64*,84*,.,7
COc1ccc(CN(C)C[C@@H]2Oc3ccc(NC(=O)Nc4cccc5ccccc45)cc3CC(=O)N([C@H](C)CO)C[C@@H]2C)cc1,0,.,.,.
C=CCOc1c(CNc2ccc(C(=O)O)cc2)cccc1OCC,44*,65,.,3
CCOC(=O)C1CCCN(C(=O)CSCc2ccccc2)C1 (centres undefined),48*,62,-1,3
COc1cc(C(=O)OCC(=O)NCc2ccco2)cc(OC)c1OC,-8,-15,-3,0
CO[C@H]1CN(C)C(=O)c2cc(NC(=O)c3nc4ccccc4s3)ccc2OC[C@@H](C)N(Cc2cccnc2)C[C@H]1C,18,.,.,.
Nc1nc2c(-c3ccc(Br)cc3)nnn2c2ccccc12,16,40,43*,6
COc1ccc(CN(C)C[C@@H]2Oc3ccc(NS(=O)(=O)c4cn(C)cn4)cc3C(=O)N([C@H](C)CO)C[C@@H]2C)cc1,2,.,.,.
O=C(NCCCN1CCOCC1)[C@@H]1N[C@@H]2c3ccc(C4=CCCC4)c(=O)n3C[C@@H]2[C@H]1CO,-3,.,.,.
CCCCCc1ccc(-c2ccc(OC)cc2)nc1,98*,97*,20,6
CCCC(=O)Nc1ccc2c(c1)C(=O)N(C)C[C@H](OC)[C@H](C)CN(C(=O)CC)[C@@H](C)CO2,-7,.,.,.
SMILES,esBAF inh,MITF TRPM1 HTS,Wnt act,FXN GAA850 act
CCOC(=O)CN1C(=O)S/C(=C/c2cc(C)n(-c3ccccn3)c2C)C1=O,45*,53,.,4
CO[C@H]1CN(C)C(=O)c2cc(NC(=O)NC(C)C)ccc2OC[C@@H](C)N(Cc2ccc(-c3ccccn3)cc2)C[C@@H]1C,72*,.,.,.
CCNC(=O)Nc1ccc2c(c1)C(=O)N(C)[C@@H]1CC[C@@H](CC(=O)NCc3ccc(F)cc3)O[C@@H]1CO2,-4,.,.,.
Cc1ccc(NC(=O)c2ccoc2C)cc1C,.,25,31*,2
O=C(OCC(=O)c1ccc[nH]1)c1ccccc1,.,64,-1,5
CO[C@@H]1CN(C)C(=O)c2cc(NS(C)(=O)=O)ccc2OC[C@H](C)N(C)C[C@@H]1C,-3,.,.,.
COc1ccc(C(=O)Nc2cc(C)on2)cc1,-7,34,47*,7
Cc1nc(C)c(-c2ccc(SCc3ccccc3C)nn2)s1,52*,56,9,2
COc1ccc(NC(=O)N(C)C[C@@H]2Oc3ccc(NS(=O)(=O)c4ccc(C)cc4)cc3CC(=O)N([C@H](C)CO)C[C@@H]2C)cc1,-3,.,.,.
C[C@H](CO)N1C[C@H](C)[C@H](CN(C)C(=O)Cc2ccccc2)OCCCC[C@H](C)Oc2ccc(NS(=O)(=O)c3ccc(F)cc3)cc2C1=O,12,.,.,.
CCC(=O)Nc1ccc2c(c1)C(=O)N(C)C[C@@H](OC)[C@H](C)CN(CC1CCCCC1)[C@@H](C)CO2,5,.,.,.
CN1C(=O)/C(=C/C=C2\SCCN2C)N(C)C1=S,66*,71,-1,3
